Rows were chosen to be rich in hits. Some 2.7% of all compounds tested hit in one or more screens of this group.
Coupling enz – qHTS Assay for Inhibitors of Fructose-1,6-bisphosphate Aldolase from Giardia Lamblia: Coupling assay counterscreen. coupling enzyme system counterscreen, AmpLite Red fluorescence. activity change, negative = inhibition, % at 58.2 µM, hits read low. hit rate 0.67% among 290,000; in the data active means activity change below about -30%
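Compounds tested against the coupling enzymes alone at 57.5 uM final; readout was AmpLite Red fluorescence (525/598 nm) after 20 min at RT.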
Tau fibril FP – qHTS for Inhibitors of Tau Fibril Formation, Fluorescence Polarization; K18 P301L tau heparin fibrillization, Alexa594 FP, 6 h; Potency, µM (top dose mostly 57.7 µM), inactives show top-dose activity, negative = inhibition, usual class: inhibitors; hit rate 0.39% among 280,000; AID 1468, 2008; further: potency means the concentration at half of the fitted maximal effect; nearly all actives have a fitted effect of over 55% in size
Target sequence (P10636 561-689 P618L limits assumed): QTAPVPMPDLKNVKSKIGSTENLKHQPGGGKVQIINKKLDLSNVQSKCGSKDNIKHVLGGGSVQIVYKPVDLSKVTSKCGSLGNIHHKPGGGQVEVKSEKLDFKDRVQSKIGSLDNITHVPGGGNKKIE
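K18 P301L tau (15 uM unlabeled/0.24 uM Alexa 594-labeled, final) + compound + heparin 20 uM final; 100 mM NaOAc pH 7; 6 hr 37 C; ThT 30 uM final added, 1 hr RT; FP ex 555/em 632 nm.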
Tau fluor cs – Counterscreen qHTS for Inhibitors of Tau Fibril Formation, Fluorescence Polarization. tau K18 P301L Alexa594 fluorescence, heparin fibrillization. Potency, µM (doses to about 57.7 µM), for the others: top-dose activity change, negative = decrease. hit rate 0.93% among 280,000. AID 1463, 2008; further: potency means the concentration at half of the fitted maximal effect; nearly all actives have a fitted effect of over 55% in size
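Human tau K18 P301L (15 uM unlabeled, 0.24 uM Alexa 594-labeled) in 100 mM sodium acetate pH 7 with 20 uM heparin, 6 hr at 37 C. ThT 30 uM added, 1 hr ambient; Alexa 594 FP and total fluorescence read at 555/632 nm.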
Tau fibril ThT – qHTS for Inhibitors of Tau Fibril Formation, Thioflavin T Binding | Microtubule-associated protein tau (Homo sapiens), P10636 | recombinant tau K18 P301L (four-repeat tau fragment), heparin-induced fibrillization, ThT fluorescence | Potency, µM (series often up to 57.4 µM), without a hit: top-dose activity, negative = inhibition, actives largely listed as inhibitors | hit rate 2.1% among 270,000 | AID 1460, 2008; further: potency means the concentration at half of the fitted maximal effect; nearly all actives have a fitted effect of over 55% in size
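K18 P301L tau (15 uM + 0.24 uM Alexa 594-tagged), heparin 20 uM, NaOAc pH 7, 6 h 37 C; ThT 30 uM, 1 h RT, ex 450/em 510 nm.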
* = called active by the depositor; ? = inconclusive; . = no result given; [ ] = another dose, or the depositor's remark. Unless noted, the call rests on the fitted dose curve; in most records, active means well fitted curve in the direction sought with a large enough effect; inconclusive means small, poorly fitted or top-dose-only effect, or another doubt; inactive means no such curve, though single readings can be large; an effect the other way counts as inactive or inconclusive. On the % scale 0 is the no-effect control and ±100 the full control effect.

SMILES | Coupling enz | Tau fibril FP | Tau fluor cs | Tau fibril ThT
CC(=O)Nc1sc(/C(C#N)=C/c2ccc(Cl)c(Cl)c2)nc1-c1ccc(C)cc1 | -44.1* | 2.7% | 25.2% | ?
CSc1nnc(C)c(/C=C/Nc2ccc(Cl)cc2)n1 | -2.7 | 7.7% | -29.9% | 15.8µM*
CC(=O)CSc1nsc(SCC(C)=O)c1C#N | 3.0 | ? | -28.5% | 15.8µM*
CCc1cccc(C)c1NC(=O)c1cnn(-c2ccc(OC)cc2)c1C1CCN(C(=O)OC(C)(C)C)CC1 | . | -16.6% | -24.1% | ?
COc1cccc(-n2c(SCC(=O)N3CCc4ccccc43)nc3c([nH]c4ccccc43)c2=O)c1 | . | -3.8% | -6.9% | ?
FC(F)Sc1ccc(NC(=S)NCC2CCCCC2)cc1 | -5.4 | ? | 14.1µM*[quencher] | -7.0%
Cc1ccc(CNC(=O)CN2C(=O)COc3ccc(S(=O)(=O)N4CCC(C)CC4)cc32)cc1 | . | 5.6% | -22.8% | -2.2%
CCN(Cc1ccccc1)c1ccc(/C=N/N=C(N)N)cc1 | -1.5 | ? | ? | -20.7%
O=c1cccccc1NCc1ccccc1 | -38.7* | 2.4% | -8.2% | -14.4%
O=C(Nc1ccc(Cl)cc1F)c1oc(=O)c2ccccc2c1-c1ccccc1 | . | -7.5% | -6.2% | 4.0%
O=C(Cc1coc2ccc3ccccc3c12)N1CCCC1 | -37.2* | 5.6% | 9.6% | 9.2%
CN(C)S(=O)(=O)c1ccc(-c2csc(N/N=C/c3ccco3)n2)cc1 | -0.3 | 10.1% | ? | ?
Cc1cc2nc3c(=O)[nH]c(=O)nc-3n(C)c2cc1C=O | -38.1* | ? | -23.5% | ?
Cc1cc(O)ccc1Nc1nc(-c2sc(N)nc2C)cs1 | 5.4 | ? | ? | 12.6µM*
COc1cccc(OCCn2cc(/C=N/NC(=O)c3ccncc3)c3ccccc32)c1 | 0.0 | 10.4% | 14.1µM*[quencher] | ?
Oc1c(C=Nc2cccc3cccnc23)sc2ccccc12 | -12.7 | 2.5% | ? | ?
COc1ccc(Br)cc1Cn1nnc(C(=O)Nc2ccc(C)cc2C)c1N | . | ? | ? | -0.8%
Cc1ccc(NS(=O)(=O)c2cc(N)ccc2Cl)c(C)c1 | -32.7* | 10.0% | -12.6% | -4.5%
COc1ccc(-c2cn[nH]c2-c2ccc(OCc3ccc(F)cc3)cc2O)cc1OC | -10.9 | ? | 8.91µM*[quencher] | -14.9%
Cc1nc(CC(=O)c2ccc(O)cc2O)cs1 | -0.3 | -2.8% | -8.9% | -11.5%
Nc1nc(O)c(N=Nc2ccc(S(N)(=O)=O)cc2)c(=O)[nH]1 | -0.5 | . | . | .
CCCn1nc([N+](=O)[O-])c(C(C#N)c2nc3ccccc3s2)c(Cl)c1=O (stereo not drawn) | 5.2 | 17.8µM* | 5.01µM*[quencher] | 3.98µM*
COc1ccc(C2=Nc3ccc(OC(F)(F)F)cc3NC(c3cccnc3)=N2)cc1 | . | -10.9% | -25.5% | ?
CCN(CC)S(=O)(=O)c1ccc(NC(=O)NCc2noc3ccc(C)cc23)cc1 | . | 14.1µM* | 12.6µM*[quencher] | 8.2%
CCOC(=O)c1cnc2c(N=Nc3ccccc3)c(N)nn2c1N | 1.1 | -0.1% | -11.4% | 2.51µM*
SMILES | Coupling enz | Tau fibril FP | Tau fluor cs | Tau fibril ThT
O=C1c2cccc3cc([N+](=O)[O-])cc(c23)C(=O)N1/N=C/c1ccc(O)cc1O | -3.1 | -10.1% | 12.6µM*[quencher] | ?
OCCN1CCN(C(=S)c2ccc(Cl)cc2)CC1 | 0.9 | -10.2% | -2.9% | -5.1%
Cc1cc(=O)n(CCO)c(O)c1C#N | -46.1* | -10.2% | -6.4% | -17.3%
Cc1ccc(C(=O)Nc2cccc(C(F)(F)F)c2)cc1NC(=O)c1csc(-c2ccncc2)n1 | 6.6 | -9.4% | -14.7% | -10.8%
Clc1ccc(C(c2ccccc2)c2c[nH]c3ccccc23)s1 (stereo not drawn) | . | -3.2% | 6.4% | 5.0%
O=S(=O)(Nc1ccc(O)c(Sc2nc3ccccc3s2)c1)c1ccc(F)cc1 | -0.2 | 8.0% | ? | -15.0%
Cc1ccccc1NC(=O)CSCC(=O)Nc1ccccc1C | -1.3 | 3.9% | -3.9% | -9.4%
NS(=O)(=O)c1ccc(Nc2nc(-c3ccc(O)cc3O)cs2)cc1 | -8.0 | 9.4% | 14.1µM*[quencher] | 6.31µM*
